# PMC8384837, “Expanding the binding specificity for RNA recognition by a PUF domain”
# Experiments:
# Assay in all cases: yeast three-hybrid, YBZ-1, SC-Leu-His + 0.5 mM 3-AT, 4 days
# Settings in all cases: tags: N-Gal4 AD-HA kept; label: inside an RPR1-promoter hybrid RNA with tandem MS2 sites; ssRNA
# PUM1 PUF domain R1-RRE = PUM1 PUF domain R1-RRE (Homo sapiens, UniProt Q14671 828-1176, S863R;Q867E)
# Summary of the method: (§1)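 The interaction score is the log change in variant frequency from input to selection. Scores were computed in log2 with a pseudocount of 1 for absent variants, using Illumina sequencing of PCR-amplified repeat regions. The input came from four days on SC-Leu and the selection from four days on SC-Leu-His + 0.5 mM 3-AT. The cells were strain YBZ-1 (LexA–MS2 coat fusion, HIS3 reporter) co-expressing Pumilio-1 PUF domain libraries and matching RNA elements from a centromeric plasmid.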
# PUM1 PUF domain R2-LHR = PUM1 PUF domain R2-LHR (Homo sapiens, UniProt Q14671 828-1176, N899L;Y900H;Q903R)
# Summary of the method: as §1
# PUM1 PUF domain R3-APR = PUM1 PUF domain R3-APR (Homo sapiens, UniProt Q14671 828-1176, C935A;R936P;Q939R)
# Summary of the method: as §1
# PUM1 PUF domain R3-GRC = PUM1 PUF domain R3-GRC (Homo sapiens, UniProt Q14671 828-1176, C935G;Q939C)
# Summary of the method: as §1
# PUM1 PUF domain R5-TPR = PUM1 PUF domain R5-TPR (Homo sapiens, UniProt Q14671 828-1176, C1007T;R1008P;Q1011R)
# Summary of the method: as §1
# PUM1 PUF domain R7-CTR = PUM1 PUF domain R7-CTR (Homo sapiens, UniProt Q14671 828-1176, S1079C;N1080T;E1083R)
# Summary of the method: as §1
# PUM1 PUF domain R7-EPD = PUM1 PUF domain R7-EPD (Homo sapiens, UniProt Q14671 828-1176, S1079E;N1080P;E1083D)
# Summary of the method: as §1
# PUM1 PUF domain R7-QGG = PUM1 PUF domain R7-QGG (Homo sapiens, UniProt Q14671 828-1176, S1079Q;N1080G;E1083G)
# Summary of the method: as §1
# PUM1 PUF domain R3-EWR = PUM1 PUF domain R3-EWR (Homo sapiens, UniProt Q14671 828-1176, C935E;R936W;Q939R)
# Summary of the method: as §1
# PUM1 PUF domain R3-DWQ = PUM1 PUF domain R3-DWQ (Homo sapiens, UniProt Q14671 828-1176, C935D;R936W)
# Summary of the method: as §1
sequence,measurement,setting,value
GGCUAGAACUAGUGGAUCCCCCGGCGCCCGGCGGCUCGAGCCCGGGUAAGUGUAAAUCGUCUGCAUGCCGCCGGGCGCCAUGCCUGCAGGUCGACUCUAGAAAACAUG,binding signal,PUM1 PUF domain R1-RRE,3.92 log2 enrichment (interaction score)
GGCUAGAACUAGUGGAUCCCCCGGCGCCCGGCGGCUCGAGCCCGGGUAAGUGUAAAAAGUCUGCAUGCCGCCGGGCGCCAUGCCUGCAGGUCGACUCUAGAAAACAUG,binding signal,PUM1 PUF domain R2-LHR,3.5 log2 enrichment (interaction score)
GGCUAGAACUAGUGGAUCCCCCGGCGCCCGGCGGCUCGAGCCCGGGUAAGUGUAAAUGGUCUGCAUGCCGCCGGGCGCCAUGCCUGCAGGUCGACUCUAGAAAACAUG,binding signal,PUM1 PUF domain R1-RRE,2.12 log2 enrichment (interaction score)
GGCUAGAACUAGUGGAUCCCCCGGCGCCCGGCGGCUCGAGCCCGGGUAAGUGUAAAUAGUCUGCAUGCCGCCGGGCGCCAUGCCUGCAGGUCGACUCUAGAAAACAUG,binding signal,PUM1 PUF domain R3-APR,2.66 log2 enrichment (interaction score)
same,binding signal,PUM1 PUF domain R3-GRC,3.23 log2 enrichment (interaction score)
GGCUAGAACUAGUGGAUCCCCCGGCGCCCGGCGGCUCGAGCCCGGGUAAGUGUCAAUAGUCUGCAUGCCGCCGGGCGCCAUGCCUGCAGGUCGACUCUAGAAAACAUG,binding signal,PUM1 PUF domain R5-TPR,5.18 log2 enrichment (interaction score)
GGCUAGAACUAGUGGAUCCCCCGGCGCCCGGCGGCUCGAGCCCGGGUAAGUGUAAAUUGUCUGCAUGCCGCCGGGCGCCAUGCCUGCAGGUCGACUCUAGAAAACAUG,binding signal,PUM1 PUF domain R1-RRE,2.91 log2 enrichment (interaction score)
GGCUAGAACUAGUGGAUCCCCCGGCGCCCGGCGGCUCGAGCCCGGGUAAGUUUAAAUAGUCUGCAUGCCGCCGGGCGCCAUGCCUGCAGGUCGACUCUAGAAAACAUG,binding signal,PUM1 PUF domain R7-CTR,2.95 log2 enrichment (interaction score)
same,binding signal,PUM1 PUF domain R7-EPD,3.42 log2 enrichment (interaction score)
same,binding signal,PUM1 PUF domain R7-QGG,3.51 log2 enrichment (interaction score)
GGCUAGAACUAGUGGAUCCCCCGGCGCCCGGCGGCUCGAGCCCGGGUAAGUGUAAGUAGUCUGCAUGCCGCCGGGCGCCAUGCCUGCAGGUCGACUCUAGAAAACAUG,binding signal,PUM1 PUF domain R3-EWR,0.97 log2 enrichment (interaction score)
same,binding signal,PUM1 PUF domain R3-APR,1.67 log2 enrichment (interaction score)
same,binding signal,PUM1 PUF domain R3-GRC,0.66 log2 enrichment (interaction score)
GGCUAGAACUAGUGGAUCCCCCGGCGCCCGGCGGCUCGAGCCCGGGUAAGUGUAAUUAGUCUGCAUGCCGCCGGGCGCCAUGCCUGCAGGUCGACUCUAGAAAACAUG,binding signal,PUM1 PUF domain R3-EWR,3.22 log2 enrichment (interaction score)
same,binding signal,PUM1 PUF domain R3-APR,2.28 log2 enrichment (interaction score)
same,binding signal,PUM1 PUF domain R3-DWQ,4.15 log2 enrichment (interaction score)
same,binding signal,PUM1 PUF domain R3-GRC,1.22 log2 enrichment (interaction score)
